This is a sample that favours compounds with a hit; in the whole collection about 11% have one here.
BAZ2B inh = BAZ2B (human) inhibition; Q9UIF8; Potency, µM (highest dose often 114 µM), without a hit: top-dose activity change, negative = inhibition, actives largely listed as inhibitors; AID 504333; 360,000 compounds, 4.4% hits; AlphaScreen BAZ2B-H3K14Ac peptide displacement; also: potency is read from the fitted curve at half-maximal effect; % is scaled to controls: 0 for no effect and ±100 for the full control effect; nearly all actives have a fitted effect of over 60% in size
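Compounds, titrated to a top concentration of 110 uM, were incubated 30 min at room temperature with preformed BAZ2B/acetyl-K14 H3 peptide complex (50 nM each). Proximity signal was measured by AlphaScreen after 20 min with beads.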
PI5P4K alpha inh = blocks human PI5P4K alpha kinase activity. P48426. PI5P4Kalpha enzyme, ADP-Glo luminescence, 60 min; stronger effect = lower value. max response, %. 330,000 compounds, 1.2% hits. AID 652105; active = max response of -50% or lower; inconclusive = between -30% and -50%; inactive = -30% or higher; also: value at the top dose of about 77 µM; % is scaled to controls: 0 for no effect and ±100 for the full control effect
Target sequence (P48426 whole entry, looked up): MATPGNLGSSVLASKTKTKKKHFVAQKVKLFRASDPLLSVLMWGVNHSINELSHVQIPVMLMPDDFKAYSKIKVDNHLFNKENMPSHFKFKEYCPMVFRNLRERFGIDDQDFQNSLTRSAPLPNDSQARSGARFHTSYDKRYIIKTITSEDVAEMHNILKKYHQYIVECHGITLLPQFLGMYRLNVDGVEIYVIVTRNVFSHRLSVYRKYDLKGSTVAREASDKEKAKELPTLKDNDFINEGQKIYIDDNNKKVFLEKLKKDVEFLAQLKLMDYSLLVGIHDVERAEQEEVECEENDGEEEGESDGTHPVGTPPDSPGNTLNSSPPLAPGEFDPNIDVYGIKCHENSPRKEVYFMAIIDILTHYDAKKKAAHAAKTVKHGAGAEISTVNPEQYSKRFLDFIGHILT
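Controls without substrate or without enzyme flank wells where PI5P4Kalpha converts substrate using 5 microM ATP (final). Incubation lasts 60 minutes at room temperature; ADP formed is read by ADP-Glo luminescence.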
L3MBTL1 block = inhibitors of human L3MBTL1; Q9Y468; AlphaScreen L3MBTL1–H3K9me1 peptide binding; Potency, µM (highest dose often 57.1 µM), inactives show top-dose activity, negative = inhibition, most hits filed as inhibitors; 230,000 compounds, 0.66% hits; AID 485360; also: potency is read from the fitted curve at half-maximal effect; % is scaled to controls: 0 for no effect and ±100 for the full control effect; nearly all actives have a fitted effect of over 60% in size
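L3MBTL1 50 nM + b-AHA-H3(1-15)K9me1 75 nM, 30 min RT; compound added, 30 min RT; streptavidin donor/Ni-chelate acceptor beads 10 ug/mL each final, 30 min RT dark; AlphaScreen read.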
G9a block = G9a (human) methyltransferase inhibition; Q96KQ7; G9a H3K9 monomethylation, AlphaScreen, 2 h; Potency, µM (series often up to 102 µM), inactives show at the top dose activity, negative = inhibition, most hits filed as inhibitors; 350,000 compounds, 8.8% hits; AID 504332; also: potency is read from the fitted curve at half-maximal effect; % is scaled to controls: 0 for no effect and ±100 for the full control effect; nearly all actives have a fitted effect of over 75% in size
Target sequence (Q96KQ7 913-1193 limits assumed): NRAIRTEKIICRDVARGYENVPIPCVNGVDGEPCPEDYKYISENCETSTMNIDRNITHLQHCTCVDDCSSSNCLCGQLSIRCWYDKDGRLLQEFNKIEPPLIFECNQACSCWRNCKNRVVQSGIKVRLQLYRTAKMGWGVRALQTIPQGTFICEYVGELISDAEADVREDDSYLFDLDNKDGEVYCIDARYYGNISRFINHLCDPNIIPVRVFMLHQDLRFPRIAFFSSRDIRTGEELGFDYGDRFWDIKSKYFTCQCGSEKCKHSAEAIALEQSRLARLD
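Readings reflect AlphaScreen signal from monomethyl-H3K9 antibody detection. HMT at 20 nM; substrate b-H3K9 500 nM; cofactor SAM 20 uM; 2 h RT reaction; compounds tested as titrations in qHTS with 15 min preincubation.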
JMJD2A Tudor inh = inhibitors of human JMJD2A Tudor domain | AID 504339 | Potency, µM (doses to about 114 µM), inactives show at the highest dose activity change, negative = inhibition, usual class: inhibitors | 390,000 compounds, 4.4% hits | AlphaScreen JMJD2A-Tudor / H3K4me3 peptide binding; also: potency is read from the fitted curve at half-maximal effect; % is scaled to controls: 0 for no effect and ±100 for the full control effect; nearly all actives have a fitted effect of over 50% in size
HP1b binding inh = blocks HP1-beta chromodomain binding to methylated histone tails | AlphaScreen HP1-beta / biotin-H3K9me3 peptide binding | Potency, µM (titrated, usually from 114 µM), without a hit: top-dose activity change, negative = inhibition, usual class: inhibitors | 390,000 compounds, 0.56% hits | AID 540317; also: potency is read from the fitted curve at half-maximal effect; nearly all actives have a fitted effect of over 70% in size
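HP1-beta protein (50 nM final) preincubated 30 min at room temperature with biotinylated H3(1-18)K9me3 peptide (50 nM) in PBS pH 7.4, 0.01% Tween-20, then compound added for 30 min. AlphaScreen streptavidin donor/nickel chelate acceptor beads (10 ug/mL final), 30 min dark, luminescence read.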
* hit, by the source's call; u = inconclusive; x = no result given; [ ] = dose if it differs, or a comment. Unless noted, calls follow the shape of the dose curve; as a rule, active = well fitted inhibition curve with a large enough effect; inconclusive = small, poorly fitted or top-dose-only effect; inactive = no such curve, though single readings can be large or run the other way.

SMILES	BAZ2B inh	PI5P4K alpha inh	L3MBTL1 block	G9a block	JMJD2A Tudor inh	HP1b binding inh
COc1cccc(NC(=O)C2CCC(CNS(=O)(=O)c3csc(C(N)=O)c3)CC2)c1 (stereo not drawn)	3.2%	x	x	-0.9%[59 µM]	-8.8%	25.1%
N#C/C(=C\c1ccc(-c2cccc([N+](=O)[O-])c2)o1)C(=O)Nc1nc(-c2cccs2)cs1	-11.6%	-51.9*	x	-11.0%[59 µM]	-20.8%	17.5%
O=C(OCC(=O)N1CCN(C(=O)c2ccco2)CC1)c1cc(-c2cccc(Br)c2)nc2ccccc12	-38.5%	x	x	14.1µM*	-31.3%	-13.6%
Cc1ccc2c(c1)c1c(c(=O)n(-c3ccccc3C)c(=O)n1CC(=O)NCc1ccccc1)n2C	-15.2%	x	x	u	11.4%	54.2%
Cc1ccc(C)c(N2CCN(c3nc4ccccc4n4c(C)nnc34)CC2)c1	21.2%	x	x	22.5%[59 µM]	9.2%	61.3%
CCCOC(=O)c1c(NC(=O)C2C3C=CC(C3)C2C(=O)O)sc2c1CCC(C)C2 (stereo not drawn)	u	-59.0*	-1.1%	8.91µM*	28.2µM*	u
O=C(CN1CCN(S(=O)(=O)c2ccc(Cl)cc2)CC1)c1ccc(O)c(O)c1	u	1.4	x	x	17.8µM*	-17.8%[57 µM]
C/C(=N\NC(=S)Nc1ccccc1C)C1Cc2ccccc2C(=O)O1 (stereo not drawn)	-26.1%	5.8	-5.1%	50.1µM*	-30.8%	11.2%
COc1cc2c(=O)n(Cc3ccccc3)c(=O)n(CC(=O)Nc3cc(C(F)(F)F)ccc3Cl)c2cc1OC	38.7%	x	x	27.6%[59 µM]	-10.6%	47.1%
COc1cc(NC(=O)C2CC2)c(OC)cc1NC(=O)CCC(=O)NC1CCN(Cc2ccccc2)CC1	-3.6%	5.7	-0.4%	39.8µM*	-14.7%	20.4%
COc1ccc(NC(=O)CCn2c(=O)c3cccn3c3cccnc32)c(OC)c1	u	x	x	8.4%[59 µM]	2.2%	37.4%
CCN(C(=O)Cn1ncc2c(=O)oc3ccccc3c21)c1ccccc1F	x	x	x	-18.1%[59 µM]	-4.7%	16.2%
Cc1ccc(N2CC(NC(=O)CCCc3ccccc3)CC2=O)cc1 (stereo not drawn)	-0.8%	x	x	1.1%[59 µM]	-4.2%	28.7%
S=c1[nH]nc(-c2ccco2)n1/N=C/c1ccc(Cl)cc1	u	-8.3	-5.0%	1.26µM*	39.8µM*	u
Cc1cc(C)cc(Nc2cc(-c3ccccc3)nc(C)n2)c1	14.5%	x	x	7.6%[59 µM]	29.1%	94.8%
NC1=C(Cl)C(=O)c2ccc(S(N)(=O)=O)cc2C1=O	x	u	x	x	-16.4%	2.8%
O=S(=O)(c1ccc(Cl)cc1)N1CCSC1c1ccco1 (stereo not drawn)	-0.4%	-10.0	0.7%	9.7%[59 µM]	-22.5%	20.0%
CCN1CCN(c2ncc3c(n2)CCN(Cc2sccc2C)C3)CC1	u	x	x	17.8µM*	u	21.3%
CC1=C(C)CS(=O)N(c2ccc(S(N)(=O)=O)cc2)C1 (stereo not drawn)	1.0%	5.2	-2.3%	u	1.7%	61.3%
CCn1c(-c2c[nH]c3ccccc23)n[nH]c1=S	1.2%	x	x	1.26µM*	3.98µM*	-14.6%
NC(=O)Nn1c(CCC(=O)O)ccc1-c1ccc(Cl)cc1	-17.7%	0.3	x	21.5%[12.7 µM]	-19.3%	0.9%
Cc1ccc(S(=O)(=O)NC(C(=O)Oc2ccc3c(C(F)(F)F)cc(=O)oc3c2)c2ccccc2)cc1 (stereo not drawn)	2.5%	-5.1	9.8%	7.08µM*	-8.9%	39.2%
CN(C)S(=O)(=O)c1ccc(/C(O)=C2/C(=O)C(=O)N(Cc3cccnc3)C2c2ccncc2)cc1 (stereo not drawn)	-4.5%	-1.2	-0.3%	15.8µM*	-22.5%	19.7%
CCOc1ccccc1NC(=O)CSc1nnc(-c2ccco2)n1Cc1ccco1	u	x	-2.4%	17.8µM*	-33.8%	7.4%
Cc1ccc(C)c(OCC(=O)Nc2ccccc2C(=O)N2CCOCC2)c1	-14.1%	4.2	x	89.1µM*	-4.4%	31.0%[57 µM]
SMILES	BAZ2B inh	PI5P4K alpha inh	L3MBTL1 block	G9a block	JMJD2A Tudor inh	HP1b binding inh
CC[C@H](CC[C@H](C)[C@@H]1CC[C@@H]2[C@H]3CC=C4C[C@@H](O)CC[C@]4(C)[C@H]3CC[C@]21C)C(C)C	x	x	x	22.6%[21.5 µM]	x	x
CCOC(=O)c1c(NC(=O)c2noc3c2CCCC3)sc(C)c1C	-2.6%	x	4.0%	28.2µM*	x	x
COCCCN1C(=O)c2oc3ccccc3c(=O)c2C12C(=O)N(C)c1ccccc12 (stereo not drawn)	-3.4%	x	x	5.3%[59 µM]	-7.6%	35.5%
CCC1CN(C(=O)N2CCC(C(=O)NCCCc3ccccc3)CC2)c2ccccc2O1 (stereo not drawn)	u	x	x	-44.1%[59 µM]	u	14.0%
CC(=O)Nc1ccc(S(=O)(=O)Nc2nnc(C(C)C)s2)cc1	u	-1.0	x	25.1µM*	-33.3%	-2.4%
Cc1noc(Cn2c(=O)c3ccccc3n(CC(=O)Nc3cccc(Cl)c3C)c2=O)n1	-8.6%	x	x	-6.1%[59 µM]	-13.8%	8.6%
Cc1ccc2cc3cc(C(=O)N(C)c4ccccc4C)oc3nc2c1	x	x	x	-4.6%[59 µM]	-25.0%	16.5%
CN(C1=C(NC(=O)c2ccc(Cl)cc2)C(=O)c2ccccc2C1=O)c1ccccc1	8.91µM*	-7.8	7.94µM*	8.91µM*	4.47µM*	-91.4%
N#CCCn1c(=O)cnc2cnc(Oc3cccc(Cl)c3)nc21	x	x	x	0.8%[0.501 µM]	x	x
CCCCOC(=O)c1ccc(Nc2ncnc3c2cnn3-c2cccc(C)c2)cc1	-1.8%	x	x	2.4%[59 µM]	-10.7%	7.4%
CCn1c(O)c(C=NCc2ccccc2)sc1=S	u	-0.6	-24.2%	x	u	5.6%
Cc1ccc(Nc2c(-c3ccc(C)o3)nc3cnccn23)cc1	u	-9.5	x	31.6µM*	39.8µM*	u
Nc1nc(=S)c2[nH]cnc2[nH]1	-35.6%	u	-7.0%	2.24µM*	5.62µM*	4.9%
O=C1C(=O)N(CCCN2CCOCC2)C(c2ccc(Cl)cc2)/C1=C(\O)c1ccc2c(c1)OCCO2 (stereo not drawn)	-27.0%	-11.7	x	39.8µM*	31.6µM*	11.1%
Cc1ccccc1NC(=O)c1c(C)oc2ccc(O)c(CN3CCCC3)c12	-2.2%	x	x	11.2%[59 µM]	-16.0%	11.9%
CCOC(=O)N1CCN(C/C(Cl)=C/c2ccccc2)CC1	u	-2.1	1.7%	x	1.78µM*	50.1µM*
CCOC(=O)C1CCCN(c2nc3c(S(=O)(=O)c4ccc(CC)cc4)nnn3c3ccsc23)C1 (stereo not drawn)	-14.8%	x	x	-23.7%[59 µM]	-12.8%	21.6%
CCCc1cc(CN2CCOCC2)c(O)c(CN2CCOCC2)c1O	x	-16.5	x	x	11.2µM*	25.1µM*
CCN(CC)c1ccc(S(=O)(=O)N2CCOCC2)cc1NC(=O)CNCc1ccccc1	50.1µM*	6.9	-15.9%	u	89.1µM*	u
O=S(=O)(c1ccc(S(=O)(=O)N2CCCC2)cc1)N1CCCCC1	-10.2%	2.7	x	-20.8%	-6.1%	10.7%
C/C=C\C=C/C(=O)Nc1cccc(C2=NOC3(C2)C[C@H](C(N)=O)N(C(=O)c2ccc(OC)cc2)C3)c1 (stereo partly drawn)	-21.7%	u	x	u	u	u
Cc1ccc(C)c(OCCC(=O)OCC(=O)Nc2ccc(N3CCOCC3)cc2)c1	-11.8%	0.5	-13.2%	u	-4.8%	29.5%
Cc1cc(NS(=O)(=O)c2ccc(NC(=S)NC(=O)c3cccnc3)cc2)no1	u	-7.0	7.5%	44.7µM*	31.6µM*	6.8%
O=C(Cn1nc(-c2ccc(Cl)cc2)ccc1=O)NCC1CCCO1 (stereo not drawn)	11.9%	1.5	6.0%	3.7%	-16.3%	5.6%

Compound activity as filed in PubChem.
